# From PubChem BioAssay
# E-sel TNF inh – E-selectin induction blockers in HUVEC – imaging, immunofluorescence, high content, primary screen. 0.71% of 120,000 active. AID 1246, 2008. inhibition, % at 2 µM. HUVEC TNFa-induced E-selectin immunofluorescence;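 active = inhibition above the batch mean plus 3 SD, and confirmed as a hit on visual image review, cut at about 43% in these data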;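 also: 0% = TNF-stimulated DMSO wells and 100% = unstimulated control wells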
# CYP2C9 inhib – blockers of cytochrome P450 2C9 activity – biochemical, luminescence, ADME assay, primary screen | P11712 | inhibition, % at 5 µM | CYP2C9 Supersomes, luciferin-H conversion | 20% of 96,000 active;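 active = blocking of liver enzyme CYP2C9 beyond about 50% at 5 µM, limit read from the data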
# F-actin modifier – modifiers of F-actin cytoskeleton organization, primary screen, imaging, HUVEC, phalloidin staining, high-content imaging | HUVEC TNFa F-actin phalloidin imaging | inhibition, % at 2 µM | 0.18% of 91,000 active;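 active = inhibition above the batch mean plus 3 SD and confirmed as a hit by visual image inspection, cut at about 30% in these data, passing the limit was not always enough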
# CYP2C19 inh – blockers of cytochrome P450 2C19 activity – biochemical, luminescence, ADME assay, primary screen | CYP2C19 Supersomes, luciferin-H EGE luminescence, 30 min | inhibition, % at 5 µM | 21% of 96,000 active | AID 778, 2007;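 active = CYP2C19 inhibition above a set limit at 5 µM in the primary screen, cut at about 50% in these data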;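 also: plate controls were negative control wells for no effect and 2.5 mM tranylcypromine positive control for full effect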
# Target sequence (P33261 whole entry, looked up): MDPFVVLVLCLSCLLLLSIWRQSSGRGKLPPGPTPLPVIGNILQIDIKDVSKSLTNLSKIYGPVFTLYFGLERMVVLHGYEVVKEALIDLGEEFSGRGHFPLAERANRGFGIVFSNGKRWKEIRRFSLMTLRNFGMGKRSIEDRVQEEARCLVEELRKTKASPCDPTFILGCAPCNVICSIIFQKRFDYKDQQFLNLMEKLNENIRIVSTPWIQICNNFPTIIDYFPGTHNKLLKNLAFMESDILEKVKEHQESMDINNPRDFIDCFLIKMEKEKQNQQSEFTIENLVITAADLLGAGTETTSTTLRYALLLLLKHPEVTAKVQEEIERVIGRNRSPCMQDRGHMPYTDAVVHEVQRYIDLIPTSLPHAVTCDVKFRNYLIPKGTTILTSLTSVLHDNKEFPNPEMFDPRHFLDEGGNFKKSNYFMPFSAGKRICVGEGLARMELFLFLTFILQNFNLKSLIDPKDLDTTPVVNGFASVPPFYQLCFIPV
# CYP2C9 activ – human CYP2C9 activators, primary screen, biochemical, luminescence | Cytochrome P450 2C9 (Homo sapiens), P11712 | recombinant CYP2C9, luciferin-H conversion; hits give high values; factor 1 = untreated enzyme, 0 = blocked | activation factor at 5 µM | 1.4% of 96,000 active | AID 1024, 2008;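 active = activation factor of 2 or more for CYP2C9 at a 5 µM dose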;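 also: 0 = sulfaphenazole-blocked wells and 1 = vehicle-only wells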
# CYP2C19 activ – human CYP2C19 activators, primary screen, biochemical, luminescence. 96,000 tested, under 10 active. Cytochrome P450 2C19 (Homo sapiens), P33261. activation factor at 5 µM. recombinant CYP2C19, luciferin-H EGE luminescence; hits give high values; 0 = fully inhibited enzyme, 1 = untreated enzyme;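 active = activation factor of at least 2 at 5 µM in the primary screen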;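 also: 0 = wells with 2.5 mM tranylcypromine and 1 = vehicle-only wells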
# Numbers without * were called inactive; · = no result shown. The list is not random: actives were taken first. Their share in the collection is about 22%.
SMILES,E-sel TNF inh,CYP2C9 inhib,F-actin modifier,CYP2C19 inh,CYP2C9 activ,CYP2C19 activ
O=C(NC1CCCCC1)C1CCN(S(=O)(=O)N2CCCCCC2)CC1,-21,9,6,0,0.9,1
O=C(NCc1ccco1)C(c1cccnc1)N(C(=O)Cn1nnc2ccccc21)c1ccccc1 (stereo not drawn),0,30,-40,51*,0.7,0.5
Nn1c(CN2CCCCC2)nc2ccccc2c1=O,51*,-15,-9,-11,1.2,1.1
O=C(NCC(c1cccnc1)N1CCN(c2ccc(F)cc2)CC1)c1ccccc1 (stereo not drawn),·,21,·,54*,0.8,0.5
CCN(C(=O)Cn1c(=O)n(Cc2ccccc2)c(=O)c2ccccc21)c1cccc(C)c1,-17,86*,23,5,0.1,1
COC(=O)C(O)(CC(=O)Nc1ccc(Cl)cc1Cl)C(F)(F)F (stereo not drawn),12,·,-11,·,·,·
CCOC(=O)N1CCC(N2Cc3cccc(C(=O)N4CCN(C5CCCCC5)CC4)c3C2=O)CC1,-11,78*,-2,40,0.2,0.6
Cc1nc2c(C(=O)NCc3ccccc3)c[nH]n2c(=O)c1Cl,-24,53*,25,-10,0.5,1.1
CCOCCCn1c(=N)c(C(=O)NCc2ccc3c(c2)OCO3)cc2c(=O)n3ccccc3nc21,-4,13,59,5,0.9,0.9
O=C(CCCCn1c(=O)c2ccccc2n(Cc2ccc(F)cc2Cl)c1=O)NCc1ccco1,-7,84*,4,88*,0.2,0.1
CCCCC(=O)NC(NC(=O)CCCC)c1ccc(OCCC)c(OC)c1,-13,·,·,·,·,·
Cc1c(NC(=O)C2(c3ccccc3)CCCC2)c(=O)n(-c2ccccc2)n1C,1,-14,19,7,1.1,0.9
COc1cc(C(=S)N2CCCC2)ccc1O,·,-61,-27,88*,1.6,0.1
CC(C)(C)c1nnc2sc(SCC(=O)c3cccs3)nn2c1=O,14,96*,·,26,0,0.7
COCCN(C(=O)CSc1nnc(Nc2ccc(C)cc2)s1)c1c(N)n(CC(C)C)c(=O)[nH]c1=O,-21,·,·,·,·,·
CC(=O)Nc1cc(S(=O)(=O)Nc2cccc(C)c2)c(C)cc1C,7,-56,11,65*,1.6,0.4
O=C(O)C1CC(c2ccccc2F)=NO1 (stereo not drawn),12,-1,-36,1,1,1
CCC(=O)N/N=C(\C)CC(=O)Nc1ccc2ccccc2c1,-10,-10,-11,7,1.1,0.9
CC(O)CN1C(=O)C(CC(=O)Nc2ccc(Cl)cc2)SC1=Nc1ccccc1 (stereo not drawn),14,67*,-13,72*,0.3,0.3
CS(=O)(=O)N1CCCC(C(=O)N2CCc3ccccc3C2)C1 (stereo not drawn),1,2,3,13,1,0.9
Clc1ccc(C2=Nn3c(nnc3-c3cccs3)SC2)cc1,-11,·,4,·,·,·
O=C(c1cnccn1)N1CCN(S(=O)(=O)c2ccc3ccccc3c2)CC1,-3,17,-3,95*,0.8,0.1
CCCCn1c(SCC(=O)c2ccc3c(c2)OCCO3)nnc1-c1ccco1,-25,56*,-24,48,0.4,0.5
Cc1cc(C(=O)CSc2nnc(-c3ccccc3)n2-c2ccccc2)c(C)n1-c1ncn[nH]1,-31,58*,15,62*,0.4,0.4
CCCc1ccc(S(=O)(=O)NCCc2ccncc2)cc1,14,98*,32,99*,0,0
SMILES,E-sel TNF inh,CYP2C9 inhib,F-actin modifier,CYP2C19 inh,CYP2C9 activ,CYP2C19 activ
Cc1cc(C)c2c(=O)[nH]c(SCC(=O)c3ccc(C(C)C)cc3)nc2n1,14,51*,-6,15,0.5,0.9
COc1ccccc1CNC(=O)c1ccccc1N(C)S(C)(=O)=O,1,8,4,29,0.9,0.7
CCCCn1c2nc3ccccc3nc2c2c(=O)n(-c3ccccc3)cnc21,92*,·,·,·,·,·
CCOC(=O)c1c(C)nc2c(c(SC)nn2-c2ccccc2)c1N,-20,-16,-4,24,1.2,0.8
O=C1NC(c2ccccc2)=C(c2nc3ccccc3s2)C(c2ccccc2)N1 (stereo not drawn),-9,91*,-23,71*,0.1,0.3
COc1ccc(-n2nc(C(=O)NCC(=O)NCc3ccco3)c3ccccc3c2=O)c(OC)c1,1,72*,-2,-28,0.3,1.3
CC(C)(Oc1ccc(Cl)cc1)C(=O)N1CCN(c2ccccn2)CC1,-18,·,16,·,·,·
